High-throughput results (PubChem)
TROY signal inh = blocks TROY-dependent signaling in reporter cells; Q293 LMP1-TROYcd NF-kB luciferase reporter, 4 h; inhibition, % at 10 µM; 360,000 tested, 0.98% active;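 active means compounds whose plate-normalised and pattern-corrected inhibition of the luciferase reporter signal at the single screening dose is 50% or more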
CF NFkB block = blocks PAF-induced NF-kB reporter in cystic fibrosis cells | KKLEB NF-kB-GFP reporter, GFP fluorescence overnight | inhibition, % at 5 µM | 360,000 tested, 0.86% active;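 active means at least 50% inhibition at 5 µM, scaled per plate between neutral and stimulator controls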;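 further: PAF is a Pseudomonas aeruginosa culture filtrate used as stimulus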
TWEAK Fn14 block = blocks TWEAK-Fn14 interaction in a reporter cell assay | AID 1159606 | inhibition, % at 10 µM | 360,000 tested, 2% active | TWEAK-stimulated Fn14 reporter cells, luciferase luminescence, 8 h; in the data active means inhibition above about 50%
Peg3 promoter = inhibitors of Peg3 promoter; HeLa PEG-Prom luciferase reporter, luminescence, overnight; inhibition, % at 20 µM; 360,000 tested, 1.7% active;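 active means inhibition of at least 50% at 20 µM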
HIF-2a inh = blocks HIF-2a reporter activity; inhibition, % at 18.8 µM; 360,000 tested, 0.72% active; 786-0 RCC cells HIF-2a reporter, luciferase luminescence, overnight;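 active means inhibition of the luminescence signal of 40% or more relative to plate controls, in a single-dose primary screen at 18.75 µM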
KKLEB tox = counter-screen for CF NF-kB inhibitors: cytotoxicity; activity change (cytotoxicity), % at 5 µM; 360,000 tested, 0.36% active; KKLEB CF airway cells viability, ATPlite luminescence, overnight; active compounds read low; cells stimulated with P. aeruginosa culture filtrate;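 active means corrected activity change at or below -50% at 5 µM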
Large screens that a line does not name were inactive. The list is not random: actives were taken first. Their share in the collection is about 4%.

O=C(NNC(=O)c1ccc(Cl)c([N+](=O)[O-])c1)c1ccncc1	none
Cc1cc(N(CN2CCCC2=O)C(=O)c2ccccc2)no1	none
Cc1ccc(NC(=O)c2cc3ccccc3oc2=N)cc1	TWEAK Fn14 block 98
O=C(COC(=O)c1cnc(Cl)c(Cl)c1)c1ccc(F)cc1	none
Cc1ccc(-c2nc(CS(=O)CC(=O)NCCCc3ccccc3)c(C)o2)cc1 (stereo not drawn)	none
COc1ccc(OCC(O)Cn2c(=N)n(Cc3ccccc3)c3ccccc32)cc1 (stereo not drawn)	none
O=C(Nc1ccccc1)Nc1nnc(-c2ccccc2)o1	none
COc1ccccc1N1C(=O)c2cccnc2C1=O	none
Oc1c(CN2CCN(c3ccccn3)CC2)cc(Cl)c2cccnc12	TWEAK Fn14 block 107.2, Peg3 promoter 50.3
CCc1nnc(NC(=O)CSc2nc(C)c3c(c2C#N)CCCC3)s1	TROY signal inh 65, TWEAK Fn14 block 58
O=C(O)C1CC=CCC1C(=O)N1CC=C(c2ccccc2)CC1 (stereo not drawn)	TWEAK Fn14 block 78
Cc1cc(N)n2ncc(-c3ccc(F)cc3)c2n1	none
CCOC(=O)CSc1nnc(NC(=O)c2cc([N+](=O)[O-])cc([N+](=O)[O-])c2)s1	TROY signal inh 66, TWEAK Fn14 block 85
O=C(COc1ccccc1Br)NC1CC1	none
CCc1ccc(NC(=O)CCc2c(C)nn(-c3ccc(N4CCCCC4)nn3)c2C)cc1	none
CCOc1cc(CNC2CCCC2)cc(Cl)c1OCc1ccc(F)cc1	Peg3 promoter 90.7
O=C(CSCc1ccccn1)Nc1ccccc1	none
COC(=O)c1sccc1NC(=O)c1ccccc1F	none
O=C1c2cc(Cl)ccc2-c2c(O)cc(Cl)cc21	TWEAK Fn14 block 54, Peg3 promoter 75
N#Cc1c(N)oc(-c2cccs2)c1-c1cccs1	none
O=C(C1=C(Nc2ccccc2)c2ccccc2S(=O)(=O)N1)c1ccccc1	TROY signal inh 55.3, TWEAK Fn14 block 73.6
CC(C)(C)c1cc[n+](C2=C([O-])c3ccccc3C(=O)/C2=N\S(=O)(=O)c2cccs2)cc1	TROY signal inh 70, CF NFkB block 75, TWEAK Fn14 block 84, Peg3 promoter 57
Cc1cccc(N(C)S(=O)(=O)c2ccc3c(c2)C(C)(C)C(=O)N3C)c1	TWEAK Fn14 block 88.5
Oc1c(CN2CCc3ccccc3C2)cc(Cl)c2cccnc12	Peg3 promoter 50
CCc1nc2ccc(C(=O)N3CCN(c4cc(C)ccc4C)CC3)cc2nc1CC	none
CC(C)(C)C(=O)C1=C(O)C(=O)N(Cc2ccccc2)C1c1ccccc1Cl (stereo not drawn)	none
CN(C)S(=O)(=O)c1cccc(NC(=S)N/N=C/c2cc(Br)ccc2O)c1	Peg3 promoter 54
Cc1cc(C(=O)N2CCc3c([nH]c4ccccc34)C2c2c(F)cccc2Cl)no1 (stereo not drawn)	none
CC(C)C(=O)NC(c1cccc([N+](=O)[O-])c1)c1c(O)ccc2ccccc12 (stereo not drawn)	TROY signal inh 51.3
Cn1c(C(=O)OCC(=O)NCCc2ccccc2)cc2sccc21	TWEAK Fn14 block 53
O=S(=O)(NN=Cc1cccc(Cl)c1)c1ccccc1	none
CCOc1cc(CNCCCN2CCOCC2)cc(Cl)c1OCC(=O)NC(C)(C)C	none
O=C(Nc1ccc(N2CCN(C(=O)c3ccccc3)CC2)cc1)c1ccc(Br)o1	none
Cc1nn(-c2ccccn2)c2c1C(c1ccccc1Cl)C1=C(N2)c2ccccc2C1=O (stereo not drawn)	TWEAK Fn14 block 50
O=C(CCCN=C1NS(=O)(=O)c2ccccc21)OCc1ccc(F)cc1	none
COc1ccc(C(=O)O/N=C(\N)c2ccccc2)c(OC)c1	TROY signal inh 77, TWEAK Fn14 block 86
COC(=O)C(NC(=O)C(NC(=O)c1ccccc1)C(C)C)C(C)C (stereo not drawn)	none
Cc1cccc(NC(=O)c2ccc3c(Cl)c4c(nc3c2)CCCC4)n1	TROY signal inh 71, TWEAK Fn14 block 63
COc1ccc(CCn2c(C)cc(C(=O)CCl)c2C)cc1OC	Peg3 promoter 61.4
O=C1N(c2ccccc2C(F)(F)F)OC1(Cc1ccccc1)c1ccccc1 (stereo not drawn)	Peg3 promoter 58
COC(=O)CCCC(=O)NC1CCCN(C2Cc3ccccc3C2)C1 (stereo not drawn)	none
CCc1ccc(NC(=S)/N=C(\N)Nc2nc(C)c3cc(CC)ccc3n2)cc1	TWEAK Fn14 block 57
CC(C)(C)C1CCc2onc(C(=O)NC3CCCC3)c2C1 (stereo not drawn)	none
CCCCn1c2nc3ccccc3nc2c2c(=O)n(C(C)CC)cnc21 (stereo not drawn)	none
Cc1ccc(-c2nn3c(C)nnc3s2)cc1NC(=O)c1ccc(-c2ccc(Cl)cc2Cl)o1	Peg3 promoter 103
CC(=O)Nc1ccc(S(=O)(=O)/N=C2/NC(=O)/C(=C\c3ccco3)S2)cc1	none
CC(=O)Nc1cccc(-c2cc(NC(C)=O)c3ncc(-c4ccc(F)cc4)n3c2)c1	TROY signal inh 91, TWEAK Fn14 block 100
Cc1ccc(-c2csc(NC(=O)c3ccc4c(=O)n5c(nc4c3)CCCCC5)n2)cc1	TWEAK Fn14 block 70
Nc1c(S(=O)(=O)c2ccccc2)c2nc3ccccc3nc2n1/N=C/c1cccc(O)c1	TWEAK Fn14 block 73, Peg3 promoter 87
Cc1ccc(Nc2cc(C)nc3ncnn23)c(C)c1	none
CC(=O)Nc1ccc(SCC(=O)c2cc(C)n(-c3ccccc3)c2C)cc1	TWEAK Fn14 block 73
Cc1ccc2c(c1)CCCO[C@]21O[C@H](CCO)C[C@H](O)[C@H]1O	none
CCN=c1scc(-c2ccccc2)n1/N=C/c1ccccn1	TROY signal inh 77.4, TWEAK Fn14 block 91.7
Cc1ccccc1C(=O)N1CCC2CC1c1cc(Cl)ccc12 (stereo not drawn)	TROY signal inh 81.1
Cc1c(C(=O)Nc2cccc([N+](=O)[O-])c2)csc1-c1ccccc1	none
CC(=O)NC(c1ccc(C(C)C)cc1)c1c(O)ccc2ccccc12 (stereo not drawn)	none
COC(=O)c1ccc(N/C=C/C(=O)c2ccccc2)cc1	TWEAK Fn14 block 51
CC(c1ccccn1)N(CCN(C)C)C(=S)Nc1cccc(F)c1 (stereo not drawn)	none
CCCn1ncc(CN2CCC(C(=O)Nc3cccc(-c4cccc(F)c4)c3)CC2)c1C	Peg3 promoter 60
CCN(CC(=O)NCc1cccs1)C(=O)c1ccc(-c2ccc(F)cc2)o1	TWEAK Fn14 block 80
Clc1ccc2c(NCCNC3CCCCC3)ccnc2c1	Peg3 promoter 83.6
